# Reference: PMC4336329 (PLoS ONE, 2015)
# Out of some 310,000 compounds screened, about 14,000 (4.5%) showed an effect of 50% or more. The effect is printed as a negative number. Shown is part of a subset that was picked to be rich in strong results.
# Target: human ether-à-go-go-related gene (hERG) potassium channel (human, UniProt Q12809)
# Experiment: primary screen, population patch clamp on CHO cells stably expressing hERG; higher = less effect of the substance
# 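Note: peak tail current of the secondary pulse compared with the same well before compound.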
# Chain of human ether-à-go-go-related gene (hERG) potassium channel (Q12809 whole entry, looked up): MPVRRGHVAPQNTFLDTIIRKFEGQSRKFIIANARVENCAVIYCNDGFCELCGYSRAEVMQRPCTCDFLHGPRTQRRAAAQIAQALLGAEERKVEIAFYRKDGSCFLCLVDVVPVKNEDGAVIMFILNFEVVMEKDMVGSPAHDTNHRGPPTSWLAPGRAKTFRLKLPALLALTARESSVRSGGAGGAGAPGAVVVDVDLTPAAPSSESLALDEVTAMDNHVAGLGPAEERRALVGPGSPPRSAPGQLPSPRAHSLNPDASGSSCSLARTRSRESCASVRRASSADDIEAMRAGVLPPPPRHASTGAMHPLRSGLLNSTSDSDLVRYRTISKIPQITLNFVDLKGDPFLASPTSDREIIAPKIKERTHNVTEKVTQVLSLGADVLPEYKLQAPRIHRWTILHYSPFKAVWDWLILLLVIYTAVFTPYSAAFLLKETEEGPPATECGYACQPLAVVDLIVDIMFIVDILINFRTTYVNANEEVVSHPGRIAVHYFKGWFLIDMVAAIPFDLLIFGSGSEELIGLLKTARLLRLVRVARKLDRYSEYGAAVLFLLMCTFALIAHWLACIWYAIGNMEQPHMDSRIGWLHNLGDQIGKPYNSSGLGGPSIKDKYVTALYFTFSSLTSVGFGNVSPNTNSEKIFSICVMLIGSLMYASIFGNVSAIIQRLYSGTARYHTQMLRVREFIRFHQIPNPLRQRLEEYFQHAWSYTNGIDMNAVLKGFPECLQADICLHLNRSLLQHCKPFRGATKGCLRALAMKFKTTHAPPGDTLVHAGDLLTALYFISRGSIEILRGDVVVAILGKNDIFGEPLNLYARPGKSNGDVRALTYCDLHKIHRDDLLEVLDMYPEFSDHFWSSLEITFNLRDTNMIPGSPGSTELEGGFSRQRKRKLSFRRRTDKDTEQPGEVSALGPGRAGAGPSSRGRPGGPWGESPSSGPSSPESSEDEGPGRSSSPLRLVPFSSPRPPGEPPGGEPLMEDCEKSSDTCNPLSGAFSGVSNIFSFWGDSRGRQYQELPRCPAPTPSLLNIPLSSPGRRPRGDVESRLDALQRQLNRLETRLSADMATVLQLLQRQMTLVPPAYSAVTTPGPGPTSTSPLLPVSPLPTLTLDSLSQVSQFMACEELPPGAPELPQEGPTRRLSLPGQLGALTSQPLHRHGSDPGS
row,SMILES,"hERG current change (%, negative = inhibition) at 10uM [%]"
1,O=C(NC(=S)Nc1ccc(Br)cn1)c1cncc(Br)c1,11.3
2,COCC(=O)NC1CC2CCCC(C1)N2Cc1ccccc1 (centres unmarked),-4.63
3,CCOC(=O)N1CCC(N2Cc3cccc(C(=O)O)c3C2=O)CC1,-23.6
4,O=C(NCc1ccccn1)c1cccc(S(=O)(=O)Nc2ccccc2Cl)c1,-2.4
5,COc1ccc(NC(=S)N(CCCN2CCCC2)Cc2cccn2Cc2ccc(Cl)cc2)cc1Cl,-6.98
6,NNC(=O)COc1ccc(F)cc1,9.33
7,CCOc1ccccc1N1CCN(C(=S)Nc2ccc(S(=O)(=O)Nc3ncccn3)cc2)CC1,-3.73
8,CCOC(=O)N1CCN(C(=O)c2oc(=O)c3ccccc3c2-c2ccc(C)cc2)CC1,-31.4
9,COc1ccc(CCNC(=O)CSc2n[nH]c(N)n2)cc1OC,30.1
10,Fc1cccc(Cc2noc(CN3CCN(C4CCc5ccccc5C4)CC3)n2)c1 (centres unmarked),-78.6
11,Cc1ccc(Cn2c(=O)c3ccccc3n3c(CCC(=O)O)nnc23)cc1,10.9
12,CN(C(=O)COC(=O)c1ccccc1NC(=O)c1ccco1)C1CCS(=O)(=O)C1 (centres unmarked),-62.3
13,O=C(NC(Cc1c[nH]c2ccccc12)C(=O)O)/C(=C\c1ccc2c(c1)OCO2)NC(=O)c1ccccc1 (centres unmarked),-7.13
14,O=C(O)c1ccccc1OC(C(=O)Nc1cc(Cl)cc(Cl)c1)c1ccccc1 (centres unmarked),13.5
15,O=c1cc(-c2ccc(O)c(-c3c(O)cc(O)c4c(=O)cc(-c5ccc(O)cc5)oc34)c2)oc2cc(O)cc(O)c12,-7.09
16,O=C(NC1CCCCC1)C(c1ccncc1)N(Cc1ccc(F)cc1)C(=O)c1ccccn1 (centres unmarked),-5.49
17,Cc1nc2ncnn2c(Nc2ccc3c(c2)OCCO3)c1C,0.223
18,COc1ccc(OC)c(C2N(c3cc(C)on3)C(=O)C3CCCN32)c1 (centres unmarked),10.8
19,CCN1CCN(c2ccc(NC(=O)c3ccc(F)cc3)cc2Cl)CC1,-75.6
20,Cc1nonc1CC(=O)N1CCCC(C(=O)c2cccc(C(F)(F)F)c2)C1 (centres unmarked),-56.2
21,Cc1ccc(S(=O)(=O)Nc2cc(C(=O)NCCN(C)C)ccc2N2CCCCC2)cc1,-36.8

row,SMILES,"hERG current change (%, negative = inhibition) at 10uM [%]"
1,CS(=O)(=O)c1cccc(NC(=O)C2CCCN2S(=O)(=O)c2ccc(F)cc2)c1 (centres unmarked),7.77
2,COc1ccc(Br)cc1CN(C)CC(=O)NCCc1ccccc1.O=C(O)C(=O)O,-14.7
3,CC(C)CC(=O)N1CCN(S(=O)(=O)c2ccccc2)CC1,0.444
4,Cn1c(CN2CCN(c3ccccc3NS(C)(=O)=O)CC2)nc2ccccc21,-61.5
5,COc1cccc(CNCCNC(=O)c2nonc2N)c1.Cl,9.27
6,CN1CCN(c2ccccc2NC(=O)c2ccc(-c3ccc(Cl)cc3Cl)o2)CC1,-3.82
7,O=C(Nc1cccc(Cl)c1N1CCOCC1)c1cc([N+](=O)[O-])ccc1N1CCOCC1,-21.1
8,CCCCCC(=O)NNC(=O)c1c(O)c2ccccc2n(CC)c1=O,-13.5
9,CN(c1ccccc1)S(=O)(=O)c1cc(C(=O)OCC(N)=O)ccc1Cl,-4.09
10,Cc1nnc(SCC(=O)c2ccc(Cl)cc2)s1,-9.82
11,COCCn1c(SCC(=O)Nc2cccnc2Cl)nc2ccccc2c1=O,4.53
12,Cc1c(C(=O)OCC(=O)N(C)c2ccccc2)oc2ccccc12,3.17
13,COc1ccc(/C=N/N2CCN(c3ccncc3S(=O)(=O)N3CCCCC3)CC2)cc1,10.3
14,CC(=O)Nc1cc(C(=O)N2CCC3(CC2)OCCO3)ccc1Sc1ccc(C)cc1,-16
15,CCOc1cc2c(cc1OCC)-n1cccc1C(c1ccc(F)cc1)NC2.Cl (centres unmarked),0.0384
16,COc1ccc(C(=O)NCCC2=CCCCC2)cc1OC1CCN(C(C)C)CC1,-78.1
17,O=C(NC1CCCCCCC1)c1ccc(F)cc1,4.61
18,COc1ccc(NC(=O)CN2CCN(CC(=O)Nc3ccccc3F)CC2)c(OC)c1,-63.5
19,CCOc1ccc(-c2cc(C(=O)NN3CCN(C)CC3)c3cc(Cl)ccc3n2)cc1,22.5
20,Cc1cc(C)c(NC2=NS(=O)(=O)c3ccccc32)c(C)c1,-10.9
21,Cc1cc(C)n2nc(SCc3nnc(SCc4ccccc4)s3)nc2n1,-28.6

row,SMILES,"hERG current change (%, negative = inhibition) at 10uM [%]"
1,CC(NC(=O)c1ccco1)C1CCCO1 (centres unmarked),-12.7
2,Cc1cccn2c(=O)c(/C=C(\C#N)C(=O)NCc3ccco3)c(N3CCCCCC3)nc12,-36.5
3,COc1cccc(N2C(=O)CC(N3CCN(c4ccc([N+](=O)[O-])cc4)CC3)C2=O)c1 (centres unmarked),-52.1
4,O=C(c1ccncc1)N1CCN(S(=O)(=O)c2cccc(F)c2)CC1,7.6
5,O=S(=O)(NCCCc1ccccc1)c1ccc(Br)cc1,-9.3
6,COC(=O)c1ccccc1NC(=S)NC(=O)c1ccc2c(c1)OCO2,32.6
7,CNC(=O)COc1coc(CN2CCN(c3ccc(OC)cc3)CC2)cc1=O,1.11
8,COc1cc(NC(=O)c2ccc3c(c2)OCO3)ccc1NC(=O)c1ccco1,10.4
9,CC(C)C(NC(=O)c1ccccc1NC(=O)c1ccco1)C(=O)O (centres unmarked),-14.1
10,O=C(NC1=NCCS1)c1ccc(Cl)c(S(=O)(=O)N2CCCCC2)c1,-2.52
11,Cl.N=c1n(CCN2CCCCC2)c2ccccc2n1CC(O)c1ccco1 (centres unmarked),-55.2
12,CCOC(=O)c1cccc(-[n+]2c(-c3ccccc3)cc(-c3ccccc3)cc2-c2ccccc2)c1.[O-][Cl+3]([O-])([O-])[O-],-73.5
13,CCN(CC)S(=O)(=O)c1ccc(OC)c(NC(=O)CSc2cc(C)ccc2C)c1,-13.3
14,CCc1nc(SCC(=O)O)c2c3c(sc2n1)COC(C)(C)C3,23.2
15,COc1cccc(-c2ccc(NC(=O)C3CCCN(Cc4cnn(C)c4C)C3)cc2)c1 (centres unmarked),0.939
16,CCN1CCCC1CNC(=O)C(=O)Nc1ccc(OC)cc1 (centres unmarked),-5.95
17,COC(=O)c1ccc(COc2ccc(/C=N/NC(N)=S)cc2)o1,-5.9
18,COc1ccccc1C(=O)NC(CCSC)C(=O)N1CCC(Cc2ccccc2)CC1 (centres unmarked),-23.1
19,Cl.Fc1ccc(COc2ccc(Br)cc2CNCC2CCCO2)cc1 (centres unmarked),-63.5
20,COc1cc(NS(C)(=O)=O)c(OC)cc1NC(=O)c1ccccc1,-9.96
21,Cc1nc2sc(C)c(C)c2c(=O)[nH]1,13.7

row,SMILES,"hERG current change (%, negative = inhibition) at 10uM [%]"
1,O=C(Cn1nnc(-c2ccc(Cl)cc2)n1)N1CCN(C(=O)c2ccco2)CC1,-65
2,OCC1(CO)COC(CCc2ccccc2)=N1,16.1
3,COc1cc(C(=O)NCCC2=CCCCC2)ccc1OC1CCN(C(C)=O)CC1,2.98
4,Oc1ccc(/C=N/N2CCN(Cc3ccccc3)CC2)cc1,7.33
5,O=C(O)c1c(NC(=O)c2cccc3ccccc23)sc2c1CCC2,5.11
6,O=C1c2ccccc2NC(c2ccc3c(c2)OCCO3)N1c1ccc2c(c1)OCCO2 (centres unmarked),10.9
7,Cc1ccccc1-n1nnnc1SCC(=O)NCC1(N2CCOCC2)CCCCC1,-24.9
8,CC(=O)c1c(C)oc2ccc(N(C(C)=O)S(=O)(=O)c3cccc([N+](=O)[O-])c3)cc12,8.76
9,Cc1cccc(NC(=S)N2CCC(N(C)CC3CCCO3)CC2)c1 (centres unmarked),-32.3
10,COc1cccc(C2(C)NC(=O)N(CC(=O)c3cc(C)n(C4CC4)c3C)C2=O)c1 (centres unmarked),-35.8
11,CN(C(=S)NC(=O)c1ccccc1)c1c(N)n(Cc2ccccc2)c(=O)[nH]c1=O,0.51
12,COc1ccc(/C=C(\C#N)C(=O)OCC(=O)Nc2ccc(C(C)(C)C)cc2)cc1,0.425
13,Cc1ccc(C)c(S(=O)(=O)N2CCN(CC(=O)NC(=O)NCc3ccccc3)CC2)c1,-9.97
14,COc1ccc(/C=C/CN2CCN(Cc3cccc(OC)c3)C(CCO)C2)cc1 (centres unmarked),-51.9
15,Cc1ccc(Oc2nnc(-c3cccs3)c3ccccc23)cc1,-0.00742
16,CN1CCN(/N=C/c2c(O)n(Cc3ccc(F)cc3)c(=O)[nH]c2=O)CC1,0.78
17,CN(C)CCCN(C(=O)COc1ccc(Cl)cc1)c1nc2c(F)cccc2s1.Cl,-67.1
18,O=[N+]([O-])c1ccc(C(O)CNC(=S)Nc2ccccc2)cc1 (centres unmarked),-11.6
19,Cc1cccc(NS(=O)(=O)c2ccc3[nH]c(=O)[nH]c3c2)c1C,13.7
20,CCOC(=O)N1CCN(c2c(NC3CCN(Cc4ccccc4)CC3)c(=O)c2=O)CC1,7.18
